SIRT5 inh – inhibitors of human sirtuin-5 desuccinylase; 330,000 compounds, 1.1% hits; AID 652115; inhibition, % at 15 µM; Purified SirT5, succinyl-peptide AMC, trypsin-coupled fluorescence; in the data active = inhibition above about 15%; inconclusive = no clear call, values can overlap the other calls
Target sequence (Q9NXA8 whole entry, looked up): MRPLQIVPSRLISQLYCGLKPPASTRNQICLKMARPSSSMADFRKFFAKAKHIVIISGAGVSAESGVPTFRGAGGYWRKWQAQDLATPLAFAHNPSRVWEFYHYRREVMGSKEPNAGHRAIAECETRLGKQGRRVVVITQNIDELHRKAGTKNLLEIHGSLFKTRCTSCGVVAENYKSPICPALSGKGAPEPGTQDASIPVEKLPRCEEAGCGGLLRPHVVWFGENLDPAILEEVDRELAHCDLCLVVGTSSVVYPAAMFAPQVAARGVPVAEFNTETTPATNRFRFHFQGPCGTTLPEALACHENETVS
Rtt109 HAT inh – blocks Candida albicans Rtt109/Vps75 acetyltransferase activity; 330,000 compounds, 0.16% hits; inhibition, % at 34.9 µM; purified Rtt109/Vps75, ThioGlo CoA-SH fluorescence, 4 h; Q5AAJ8;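 active = inhibition of at least 50% in every replicate; inconclusive = best replicate reaches 50% inhibition but some replicates fall short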
ERp5 block – ERp5 (human) disulfide isomerase inhibition; Q15084; ERp5 insulin aggregation, absorbance 650 nm, 90 min; inhibition, % at 9.99 µM; 350,000 compounds, 0.05% hits; AID 651711;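 active = mean replicate inhibition above about 25%, with every replicate also reaching it, limit read from the data, passing the limit was not always enough; inconclusive = only one of those two criteria met; inactive = neither criterion met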
DENV2 CPE rescue – protects cells from dengue virus 2 cytopathic effect | DENV2-infected cells, cytopathic effect rescue, plate reader | CPE inhibition, % at 9.99 µM | 350,000 compounds, 1.7% hits; in the data active = CPE inhibition above about 20%, passing the limit was not always enough; inconclusive = no clear call, values can overlap the other calls; tested in BHK-21 cells;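 note: 0% = median of neutral control wells and 100% = median of positive control wells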
PDI inh – inhibitors of human protein disulfide isomerase. P07237. 350,000 compounds, 0.052% hits. PDI insulin aggregation turbidity, A650, 90 min. inhibition, % at 10 µM;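 active = mean inhibition across replicates of 30% or more, whatever share of single replicates reach that level; inconclusive = mean inhibition below 30% while every single replicate reaches 30%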
* = called active by the depositor; ? = inconclusive; / = no result shown. Shown are actives, neighbours in structure and some others; about 2.3% of the full set was active somewhere.

SMILES | SIRT5 inh | Rtt109 HAT inh | ERp5 block | DENV2 CPE rescue | PDI inh
Cc1noc(C)c1NC(=O)Nc1ccc2c(c1)CC(=O)N([C@@H](C)CO)C[C@@H](C)[C@@H](CN(C)C(=O)Nc1c(C)noc1C)O2 | -0.4 | / | 8.8 | -1.7 | /
C[C@H]1CN([C@@H](C)CO)C(=O)c2cccc(NC(=O)Nc3ccc4c(c3)OCO4)c2O[C@@H]1CN(C)C(=O)Nc1ccccc1 | / | / | / | -0.8 | /
CC(=O)c1ccc(OC(=O)Cc2cccc3ccccc23)cc1 | 25.6* | -9.4 | -1.7 | 10.5 | 14.0
COc1cc(NC(=O)Cc2ccccc2)c(C(=O)O)cc1OC | 4.6 | -0.4 | 7.9 | 2.7 | 0.5
COc1ccccc1C#Cc1cnc2c(c1)C(=O)N([C@@H](C)CO)C[C@@H](C)[C@@H](CN(C)C(=O)c1ccc3c(c1)OCO3)O2 | 3.5 | / | -1.6 | -2.0 | /
CO[C@@H]1CN(C)C(=O)c2cc(NC(=O)NC(C)C)ccc2OC[C@H](C)N(Cc2ccccn2)C[C@@H]1C | -1.4 | / | -1.4 | 73.5* | /
CCCN(C)C[C@@H]1Oc2cc(C#CCC(C)C)ccc2S(=O)(=O)N([C@H](C)CO)C[C@@H]1C | 2.4 | / | 1.9 | 34.3* | /
COc1ccc(C2c3[nH]c4ccccc4c3C[C@H]3C(=O)N(c4ccccc4C(=O)N4CCC(C(=O)O)CC4)C(=O)N23)cc1 (stereo not given in full) | -0.5 | 5.3 | -8.5 | -9.8 | /
C[C@@H]1CCCCO[C@@H](CN(C)Cc2ccc3c(c2)OCO3)[C@H](C)CN([C@H](C)CO)C(=O)c2cc(NC(=O)NC3CCCCC3)ccc2O1 | -8.6 | / | 1.2 | ? | /
COc1ccc(C#Cc2cccc(-c3nc(C(=O)N4CCN(C)CC4)cc4c3[C@@H](CCO)N(S(=O)C(C)(C)C)C4)c2)cc1OC (stereo not given in full) | 2.2 | / | -1.1 | -3.4 | /
C[C@H](CO)N1C[C@H](C)[C@H](CN(C)CC2CC2)Oc2ccc(NC(=O)CCC(F)(F)F)cc2CC1=O | 6.0 | / | 3.5 | 20.7* | /
C[C@@H]1CN([C@H](C)CO)C(=O)c2cc(NC(=O)NC3CCCCC3)ccc2O[C@@H](C)CCCCO[C@@H]1CN(C)S(=O)(=O)c1cn(C)cn1 | -0.7 | / | 3.0 | ? | /
O=C(COC(=O)Cc1c(Cl)cccc1Cl)Nc1ccc2[nH]c(=O)[nH]c2c1 | 9.9 | 8.7 | 18.7 | -9.1 | -2.5
Cc1cc(N/N=C/c2ccc(O)cc2)c2cccc(C)c2n1 | 21.0* | 3.9 | 2.0 | -25.6 | -5.9
O=C(C[C@@H]1CC[C@H](NC(=O)c2cccnc2)[C@H](CO)O1)NCCN1CCCCC1 | -3.8 | / | 1.4 | 2.5 | /
COc1cccc(NC(=O)N(C)C[C@@H]2Oc3cc(-c4ccccc4F)ccc3S(=O)(=O)N([C@H](C)CO)C[C@@H]2C)c1 | 17.0* | / | -5.8 | ? | /
COc1ccccc1CN1[C@H](CO)[C@H]2c3ccccc3N(C(=O)c3ccncc3)C[C@H]21 | 4.0 | / | -0.3 | 95.2* | /
CCCCCCCCN1C(=O)[C@H](CC(=O)NCC23CC4CC(CC(C4)C2)C3)C[C@@]2(C(=O)OCC)CCCC=C12 | -4.5 | / | -6.1 | 20.1* | /
COc1ccc([C@H]2C[C@H](n3cc(COC(=O)c4ccccc4)nn3)[C@@H](O)CN2C(=O)C2CCCCC2)cc1 | -8.1 | / | -5.5 | -1.2 | -7.8
O=C(c1cccnc1)N1C[C@H]2[C@@H](c3ccccc31)[C@H](CO)N2C(=O)Nc1ccc(F)cc1 | 7.5 | / | -2.4 | 67.1* | /
CC(C)NC(=O)N(C)C[C@@H]1Oc2ccc(NC(=O)Cc3cn(C)c4ccccc34)cc2C(=O)N([C@@H](C)CO)C[C@H]1C | 0.1 | / | -1.9 | 79.8* | /
C[C@@H]1CN([C@H](C)CO)S(=O)(=O)c2ccc(C#C[C@@H](C)O)cc2O[C@H]1CN(C)Cc1ccccn1 | 0.4 | / | -6.1 | 30.5* | /
O=C(Cc1ccncc1)NCC[C@@H]1CC[C@@H](NC(=O)Nc2cccc(F)c2)[C@@H](CO)O1 | -1.2 | / | -3.5 | 22.7* | /
C[C@@H]1CN([C@H](C)CO)C(=O)c2cccc(NC(=O)c3ccncc3)c2O[C@H]1CN(C)S(C)(=O)=O | 35.7* | / | -0.9 | 12.0 | /
COC(=O)C[C@@H]1CC[C@H]2[C@@H](COC[C@H](O)CN2S(=O)(=O)c2ccccc2C)O1 | -1.0 | / | 1.1 | -3.0 | /
C[C@@H]1CN([C@@H](C)CO)C(=O)c2cc(C3=CCCCC3)cnc2O[C@@H]1CN(C)C(=O)c1ccccc1 | -1.1 | / | -6.0 | 7.4 | /

Screens: PubChem, Broad Institute
